PG9 Ab binder – small molecules binding HIV-1 gp120 antibody PG9; TR-FRET gp120-PG9 antibody binding; inhibition, % at 6.7 µM; actives 0.43% (n = 360,000); in the data active means inhibition above about 8.5%
MBD2 DNA inh – MBD2-methylated oligo binding inhibition; TR-FRET, MBD2 binding to methylated oligonucleotide; inhibition, % at 4.4 µM; actives 0.31% (n = 370,000); Q9UBB5; in the data active means inhibition above about 13%
DNMT1 inh – blocks human DNA methyltransferase DNMT1. P26358. AID 588458. inhibition (reported as % activation of signal), % at 10 µM. actives 0.83% (n = 360,000). DNMT1 molecular beacon, Hinp1I cleavage, fluorescence; in the data active means inhibition above about 50%
UHRF1 binding – human UHRF1 methylated DNA binding inhibitors; AID 687016; actives 0.75% (n = 370,000); Q96T88; inhibition, % at 4.4 µM; UHRF1 binding to methylated oligo, TR-FRET; in the data active means inhibition above about 21%;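 further: UHRF1 SRA domain binding a hemimethylated CpG hairpin DNA probe; 0% = median of test compound wells and 100% = reference inhibitor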
LEDGF integ inh – blocks HIV-1 LEDGF/p75-dependent DNA integration | AID 743269 | TR-FRET IN-LEDGF/p75 DNA integration, Eu/Cy5 | inhibition, % at 3.7 µM | actives 0.64% (n = 370,000);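 active means inhibition above the screen-wide mean plus 3 SD, cut at about 13% in these data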;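 further: signal is the Cy5 over europium emission ratio at 671 and 618 nm; 0% = plate median of compound wells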
rCAG binder – r(CAG) repeat RNA binding; inhibition, % at 3 µM; TO-PRO-1 dye displacement fluorescence; actives 1.3% (n = 370,000);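 active means inhibition above the plate cutoff, the mean of all test compounds on that plate plus 3 SD, cut at about 35% in these data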;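 further: 0% = DMSO alone and 100% = 100 µM mitoxantrone as full dye displacement; higher means more dye released from RNA so lower well fluorescence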
rCAG bind conf – r(CAG) RNA repeat binding, confirmation. inhibition, % at 3 µM. actives 70% (n = 4,300). shares compounds with rCAG binder. TO-PRO-1 dye displacement fluorescence;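 active means inhibition above a per-plate cutoff, the mean inhibition of sample wells plus 3 SD, cut at about 35% in these data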;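 further: loss of TO-PRO-1 fluorescence as compound displaces dye from 1x1 AA loop RNA; 0% = DMSO only wells and 100% = 100 µM mitoxantrone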
dCAG dye counter – disrupts DNA CAG TO-PRO-1 complex, flagging rCAG hits. shares compounds with rCAG binder. d(CAG) DNA oligo TO-PRO-1 dye displacement, fluorescence. inhibition, % at 3 µM. actives 94% (n = 4,300). AID 652068;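 active means inhibition above its plate's cutoff, the mean test-well inhibition plus 3 SD, cut at about 4.8% in these data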;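 further: 0% = DNA dye mix with DMSO and 100% = 100 µM mitoxantrone; hits displace the dye from DNA and so lower well fluorescence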
The depositor's hits bear a star; . = no result given. Sampled rows, rich in hits. Any-hit rate of the full collection: about 3.5%.

SMILES	PG9 Ab binder	MBD2 DNA inh	DNMT1 inh	UHRF1 binding	LEDGF integ inh	rCAG binder	rCAG bind conf	dCAG dye counter
COc1ccc([C@@H]2CC=C(C(=O)O)[C@H](c3ccc(C)cc3)N2S(=O)(=O)c2ccccc2C)cc1	-1	2	6	20	0	66*	63*	26*
Cn1c(=O)c2c(-c3ccccc3)n(-c3cc(Cl)c([N+](=O)[O-])cc3O)cc2n(C)c1=O	-1	2	-6	-4	-3	43*	42*	11*
CC(C)(C)S(=O)N1Cc2cc(C(=O)O)nc(-c3cccc(-c4cc5ccccc5o4)c3)c2[C@H]1CCO (some centres not stated)	-2	3	41	6	2	39*	35*	13*
COc1ccc(NS(=O)CCCc2ccccc2)cc1 (configuration not stated)	-1	4	-14	2	-2	4	.	.
NC(=O)C1(Nc2ccc(Cl)cc2)CCCC1	1	2	1	0	1	1	.	.
CNc1ccc(/C=C(\CCC(=O)O)c2nc3ccccc3s2)cc1[N+](=O)[O-]	-4	-9	-3	-8	2	78*	82*	39*
CCCCCCN1CCS(=O)(=O)N(Cc2ccc(C)cc2)C(C(=O)OC)C1 (configuration not stated)	.	1	.	-2	-3	0	.	.
O=C(CN1CCCC1)Nc1cccc(Cl)c1	0	3	0	2	0	0	.	.
CCc1cc(S(=O)(=O)N2CCN(C(=O)c3ccco3)CC2)ccc1OC	0	1	-2	-2	-2	-4	.	.
N=C1/C(=C\c2ccc(-c3cccc(C(=O)O)c3)o2)C(=O)N=C2SC=C(c3ccccc3)N12	-2	4	90*	14	12	86*	91*	70*
CC[C@@H](CCCCCCCn1ccc2ccccc21)CCC(=O)N(c1ccccc1)c1ccccc1	.	2	.	0	0	2	.	.
CC(C)c1ccc(/C=N/n2c(-c3ccccc3)n[nH]c2=S)cc1	1	0	3	-1	7	39*	46*	13*
O=C1COc2ccc(C(=O)COC(=O)c3ccco3)cc2N1	1	0	2	10	-6	1	.	.
Cc1ccc(C)c(Sc2ccc(S(=O)(=O)Nc3ccc(C(=O)O)cc3)cc2)c1	0	-4	-1	3	7	38*	41*	11*
CC(=O)c1ccc(NC(=O)CSc2ccsc2[N+](=O)[O-])cc1	-2	1	27	3	3	35*	20	14*
O=C(O)c1cccc(Nc2nc3ccccc3nc2NS(=O)(=O)c2ccc(F)cc2)c1	0	-6	0	10	3	33	.	.
Cc1cc(NS(=O)(=O)c2ccc(NC(=O)COc3c(C)cc(Br)cc3C)cc2)no1	-1	0	1	-1	-3	71*	63*	26*
CCOC(=O)C(C)NC(=O)CCc1nnc2ccc(N3CCC(C)CC3)nn12 (configuration not stated)	3	3	-1	1	0	-12	.	.
O=C(Nc1ccc(S(=O)(=O)Nc2ncccn2)cc1)c1ccccc1NS(=O)(=O)c1ccc(Cl)cc1	-1	2	0	2	4	42*	66*	26*
CC1(C(=O)Nc2ccc3c(c2)OCO3)CCN1C(=O)Cc1ccc(-c2ccccc2)cc1 (configuration not stated)	2	0	-13	-2	-2	2	.	.
CS/C(Nc1cc(Cl)ccc1Cl)=C(/C#N)C(=O)c1ccco1	1	7	3	-1	0	47*	33	5.7*
